Compounds with a hit are over-represented: about 19% of the library has one in this group of screens.
TDP1 cell CPT: qHTS for Inhibitors of human tyrosyl-DNA phosphodiesterase 1 (TDP1): qHTS in cells in presence of CPT; chicken DT40 Tdp1-/-;hTDP1 cells + 20 nM CPT, ATP luminescence, 48 h; Potency, µM (highest dose often 46.2 µM), inactives show at the highest dose activity change, negative = growth inhibition, actives largely listed as inhibitors; actives 12% (n = 420,000); AID 686979, 2013; also: potency is read from the fitted curve at half-maximal effect; nearly all actives have a fitted effect of over 55% in size
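Chicken DT40 Tdp1-/- cells complemented with human TDP1, 400 cells/well, exposed to compounds plus 20 nM camptothecin for at least 48 h at 37 C; viability read as ATP content by CellTiter-Glo luminescence.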
HT1080NT lethal: qHTS for induction of synthetic lethality in tumor cells producing 2HG: qHTS for the HT-1080-NT fibrosarcoma cell line. AID 686970, 2013. HT-1080-NT fibrosarcoma viability, CellTiter-Glo ATP luminescence, 48 h. Potency, µM (doses to about 46.1 µM), without a hit: at the top dose activity, negative = less viability, usual class: cytotoxic. actives 1.6% (n = 360,000);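 also: NT is the 2HG producing partner of a matched IDH1 knockdown line; potency is read from the fitted curve at half-maximal effect; 0% = DMSO-treated cells and -100% = media-only wells without cells; nearly all actives have a fitted effect of over 55% in size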
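Compounds were tested in concentration-response format on HT-1080-NT cells for 48 hours at 37 degrees C. Cell viability came from CellTiter-Glo luminescence; curves were classified by r2, response magnitude and activity.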
TDP1 cell noCPT: qHTS for Inhibitors of human tyrosyl-DNA phosphodiesterase 1 (TDP1): qHTS in cells in absence of CPT | DT40 Tdp1-/- hTDP1 cells, no CPT, ATP luminescence, 48 h | Potency, µM (highest dose often 46.2 µM), for the others: top-dose activity change, negative = growth inhibition, hits mostly inhibitors | actives 15% (n = 420,000) | AID 686978, 2013; also: potency is read from the fitted curve at half-maximal effect; nearly all actives have a fitted effect of over 55% in size
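Compound effects on proliferation are scored in DT40 Tdp1-/-;hTDP1 cells in the absence of CPT. ATP levels (CellTiter-Glo luminescence) are recorded after a ≥48 hr, 37 °C incubation.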
IL-1B inflam inh: qHTS for Inhibitors of Inflammasome Signaling: IL-1-beta AlphaLISA Primary Screen | actives 4.7% (n = 360,000) | activity change, % at 57.5 µM | THP-1 LPS/ATP IL-1B secretion, AlphaLISA, 16 h; hits give low values; in the data active = activity change below about -50%; inconclusive = mostly about -30% to -49%
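Secreted IL-1B measured by AlphaLISA bead assay after 16 h compound exposure of THP-1 cells; compounds (final up to 57.5 uM) added 1 h before LPS (250 ng/mL) and ATP (1.25 mM) stimulation; lower signal means less secretion.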
HT1080 IDH1KD tx: qHTS for induction of synthetic lethality in tumor cells producing 2HG: qHTS for the HT-1080-IDH1KD cell line | HT-1080 IDH1 knockdown viability, ATP luminescence, 48 h | actives 2% (n = 360,000) | Potency, µM (series often up to 46.1 µM), for the others: at the top dose activity, negative = toxicity, usual class: cytotoxic;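 also: potency is read from the fitted curve at half-maximal effect; 0% = DMSO wells and -100% = cell-free medium wells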
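Knockdown cells (IDH1KD HT-1080) received compounds 2 h after plating at 750 cells/well and were kept 48 h at 37 °C in 5% FBS RPMI. A CellTiter-Glo luminescence read gave % activity for curve fitting.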
Active calls of the source: *; ? = inconclusive; nt = not tested or not shown; [ ] = dose if it differs, or a comment. Unless noted, calls follow the shape of the dose curve; as a rule, active = well fitted curve in the direction sought with a large enough effect; inconclusive = small, poorly fitted or top-dose-only effect, or another doubt; inactive = no such curve, though single readings can be large; an effect the other way counts as inactive or inconclusive. Unless noted, % is scaled to controls: 0 for no effect and ±100 for the full control effect.

SMILES | TDP1 cell CPT | HT1080NT lethal | TDP1 cell noCPT | IL-1B inflam inh | HT1080 IDH1KD tx
CN(Cc1ccccc1)C(=O)COc1ccc(C(C)(C)C)cc1 | ? | -5.9% | ? | -9.6 | -0.2%
C[C@H](CO)N1C[C@H](C)[C@@H](CN(C)Cc2ccncc2)Oc2c(NC(=O)C3CCCCC3)cccc2C1=O | ? | -2.7% | ? | -2.7 | -0.5%
COc1ccc(CNC(=O)COC(=O)C(CCSC)NC(=O)c2ccco2)cc1OC (stereo not given) | -10.6% | -6.2% | -15.1% | 2.6 | -0.1%
CCN(CC)CCNC(=O)CNC(=O)c1nn(-c2ccc(OC)c(OC)c2)c(=O)c2ccccc12 | -0.6% | 11.5% | -1.7% | 21.7 | 8.0%
O=C(NCCCn1ccnc1)c1nn2c(C(F)(F)F)cc(-c3ccc(Br)cc3)nc2c1Cl | 23.1µM* | -3.4% | 16.4µM* | -52.0* | -2.5%
Cc1ccc(S(=O)(=O)N2CCN(Cc3nnc(-c4c(-c5ccccc5)noc4C)o3)CC2)cc1 | 14.6µM* | 24.2% | 14.6µM* | -10.0 | -1.8%
CC(C)Cc1ccc(S(=O)(=O)N2CCN(Cc3noc(CCC(=O)N4CCCCC4)n3)CC2)cc1 | ? | nt | 20.6µM* | nt | nt
COCCn1c(C)cc(O)c(C(c2ccccc2)N2CCN(c3ccccc3)CC2)c1=O (stereo not given) | -5.7% | nt | -5.9% | nt | nt
O=C(O)c1cc(-c2ccc(/C=C3\NC(=O)N(c4ccccc4)C3=O)o2)ccc1Cl | ? | -0.6% | 4.11µM* | 0.2 | 0.9%
COc1ccc2c(c1)Cc1sc(NC(=O)c3cccnc3)nc1-2 | ? | 16.7% | 20.6µM* | ? | 5.0%
Cc1cn([C@H](C(=O)NCCCCCCCCCCC(=O)N2CCN(C(=O)OC(C)(C)C)CC2)[C@@H](C)O)nn1 | 23.1µM* | -3.1% | 16.4µM* | 31.5 | -6.7%
Cc1cccc(NC(=O)CN(CC2CCCO2)C(=O)c2oc3ccccc3c2C)c1C (stereo not given) | 29.1µM* | 1.1% | ? | 12.2 | -7.0%
COc1ccc(-c2cc3ccccc3oc2=O)cc1NC(=O)c1ccc([N+](=O)[O-])o1 | 20.6µM* | -11.2% | 14.6µM* | -9.2 | ?
CCCSc1nc(C)cc(C)c1S(=O)(=O)c1ccccc1C | 16.4µM* | -6.8% | 7.31µM* | 3.1 | -10.9%
CN(CCO)C(=O)c1cn(C2CCCN(Cc3cccc4ccccc34)C2)nn1 (stereo not given) | 0.7% | nt | -11.8% | nt | nt
CCC(C)NC(=O)Cn1c(=O)n(CCCCC(=O)NCc2ccco2)c(=O)c2ccccc21 (stereo not given) | -5.3% | -5.4% | -19.6% | -14.6 | -1.1%
CCOc1ccc2c(c1)OC(c1ccc(C)cc1)(C(F)(F)F)NC2=O (stereo not given) | 1.46µM* | ? | 1.3µM* | -15.7 | 2.31µM*
COc1ccc(CCNC(=O)C2CCN(C(=O)c3cccs3)CC2)cc1 | -5.4% | 3.0% | -21.1% | 33.7 | 7.8%
COc1cccc(N/C=C(\C#N)c2ccc(OCCCF)cc2)c1 | 18.4µM* | 2.6% | ? | -51.8* | 13.2%
Cc1[nH]c(=O)[nH]c(=O)c1/C=C/C(=O)O | -0.9% | 14.3% | 17.6% | 20.8 | 19.5%
O=C(COC(=O)c1ccccc1OCC(=O)Nc1ccc(Br)cc1)Nc1ccccc1 | ? | 2.0% | ? | 12.0 | -0.2%
CCc1cc(=O)oc2c3c(cc(OCC(=O)NCc4cccnc4)c12)OC(C)(C)CC3 | ? | -3.3% | 20.6µM* | -1.4 | -3.0%
Cc1ccc(S(=O)(=O)N2C[C@@H](C)[C@]3(C2)[C@H](O)[C@H](OC(=O)Nc2c(C)noc2C)C[C@H]2C(=O)N(c4ccccc4)C(=O)[C@H]23)cc1 | 6.1% | 2.4% | -21.4% | 10.3 | -1.5%
Cc1ccc(NC(=O)CN(C)C(=O)CCC(=O)N2CCOCC2)cc1 | 3.9% | 11.8% | -0.6% | -2.8 | 4.8%
Cc1ccc(C2NC(c3ccc4c(c3)OCO4)=CC(c3cc(Br)ccc3O)N2)cc1 (stereo not given) | 7.94µM* | nt | 4.47µM* | nt | nt
SMILES | TDP1 cell CPT | HT1080NT lethal | TDP1 cell noCPT | IL-1B inflam inh | HT1080 IDH1KD tx
O=[N+]([O-])c1cc(S(=O)(=O)c2ccc(N3CCCCC3)c([N+](=O)[O-])c2)ccc1N1CCCCC1 | ? | -3.4% | 20.6µM* | -7.6 | 0.0%
Cc1cc(C)nc(NC(=S)Nc2ccc(Br)cc2Cl)c1 | 6.51µM* | 6.4% | 6.51µM* | 0.0 | 5.0%
CC(C)(C)OC(=O)N1CCC(c2c(C(=O)N3CCC(c4ccccc4)C3)cnn2-c2cccc(Cl)c2)CC1 (stereo not given) | 18.4µM* | nt | 14.6µM* | nt | nt
Cc1ccc(S(=O)(=O)n2nccc2-c2c(-c3ccccc3)noc2C)cc1 | ? | ? | 18.4µM* | nt | ?
CC1CCCN(C(=O)CNC(=O)c2sc3ccccc3c2Cl)C1 (stereo not given) | -27.8% | -10.9% | ? | nt | -11.5%
Cc1nc2ccccn2c1C(=O)NN=C1C2CC3CC(C2)CC1C3 | -0.8% | 7.3% | -19.1% | 26.3 | 18.9%
Cc1ccc(C)c(Nc2cc(C(=O)NC3CCCC3)c3ccccc3n2)c1 | -18.1% | nt | ? | nt | nt
CCCCN(CC)C(=O)c1cc2c(=O)n3cccc(C)c3nc2n1C | ? | nt | 16.4µM* | nt | nt
C#CCOC(=O)Nc1ccc(OCC(F)(F)F)nc1 | 9.2µM* | -11.6% | 7.31µM* | -1.3 | -5.5%
CC(=O)Nc1cccc(NC(=O)CSc2ccc(-c3sc(-c4ccccc4)nc3C)nn2)c1 | 9.2µM* | nt | 5.8µM* | nt | nt
COc1ccc(OC)c(NC(=O)c2ccc3c(c2)OCO3)c1 | -15.9% | 11.7% | 0.3% | 0.0 | 8.7%
COc1ccccc1-c1nnc(SC(C)C(=O)NCC2CCCO2)n1C (stereo not given) | 8.9% | -1.7% | -8.2% | 27.7 | 2.8%
CN(C)c1ccc(O)c2c1CC1CC3[C@@H](N(C)C)C(=O)C(C(N)=O)C(=O)[C@]3(O)C(=O)C1C2=O (stereo not given in full) | 6.51µM* | nt | 4.11µM* | -20.2 | nt
CNC(=O)COc1ccccc1C(=O)Nc1ccccc1 | 27.8% | nt | 7.7% | nt | nt
O=C(NC1CCN(Cc2ccc(F)cc2)CC1)c1ccccc1 | -4.3% | 22.1% | -26.9% | 2.0 | 10.4%
Cn1c(=O)c2c(nc(CN3CCC(C(N)=O)CC3)n2CCCc2ccccc2)n(C)c1=O | -27.4% | 4.8% | ? | 0.1 | 2.0%
Cc1ccc(NC(=S)NCCSc2ccc(Cl)cc2)c(C)c1 | ? | 2.5% | ? | -5.5 | -0.5%
CN(C)c1ccc(/C=C/c2ccnc3ccccc23)cc1N | 2.82µM* | nt | 2.51µM* | nt | nt
COc1ccccc1OCCCCCNCCO | -14.4% | -13.8% | -8.6% | -2.4 | 19.7%[9.24 µM]
CCOc1ccccc1NC(=O)N1CCc2cc(S(=O)(=O)N3CCC(C)CC3)ccc21 | -8.1% | nt | -19.2% | nt | nt
CC1Cc2nc(SCC(=O)c3ccccc3)n(Cc3ccccc3)c(=O)c2S1 (stereo not given) | 10.3µM* | -20.1% | 10.3µM* | ? | -11.5%
Cc1cc(Cl)ccc1C(O)c1ncc(-c2ccc3ccccc3c2)[nH]1 (stereo not given) | ? | ? | ? | -22.4 | ?
O=C(CN1c2ccccc2Sc2ccccc21)N/N=C/c1ccc(Cl)cc1Cl | ? | -1.9% | 18.4µM* | -20.7 | 19.1%
